# NTR1 ag: agonists of human neurotensin receptor NTR1. NTR1-U2OS beta-arrestin-GFP spot imaging, agonist mode. activation, % at 20 µM. 0.17% of 330,000 active;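 active = activation at or above 40% of the spot to cytoplasm intensity ratio, with at least 20 cells analyzed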;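 also: 0% = DMSO without peptide and 100% = 100 nM NTR1 peptide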
# VLA-4 inh: inhibition in a human VLA-4 binding assay; P13612; 0.2% of 330,000 active; inhibition, % (about 7 µM as worked out from the volumes in the protocol); VLA-4 expressing cells, ligand binding flow cytometry; in the data active = inhibition above about 50%
# B2AR ag: human beta-2 adrenergic receptor agonism by FAP. P07550. Am2.2-beta2AR cells, FAP receptor internalization, flow cytometry. response, % (test concentration not listed). 0.43% of 340,000 active. AID 504454;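 active = response above a set limit, near 3 SD of response in nonfluorescent compounds, cut at about 42% in these data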
# A1 inh: inhibitors of the anti-apoptotic protein A1, read as caspase activation. MEF A1-2A-BIM cells, Caspase-Glo 3/7 luminescence, 3 h; percent of clofoctol response, vehicle zero. caspase activation, % (no concentration beside the values). 0.066% of 330,000 active;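 active = over half of replicate activation scores above 10%, or exactly half above 10 with the replicate mean above 10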
# GRK2 aptamer HTS: human GRK2 inhibition via aptamer displacement | bead flow cytometry, FAM-aptamer displacement from GRK2 | 0.59% of 330,000 active | AID 488847 | inhibition of aptamer binding, % at 10 µM | P25098;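 active = inhibition of aptamer binding above 40%, roughly 3 SD of noise, on plates passing a quality check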;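 also: median bead fluorescence of bound FAM aptamer so fluorescent compounds give negative values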
# Target sequence (P25098 whole entry, looked up): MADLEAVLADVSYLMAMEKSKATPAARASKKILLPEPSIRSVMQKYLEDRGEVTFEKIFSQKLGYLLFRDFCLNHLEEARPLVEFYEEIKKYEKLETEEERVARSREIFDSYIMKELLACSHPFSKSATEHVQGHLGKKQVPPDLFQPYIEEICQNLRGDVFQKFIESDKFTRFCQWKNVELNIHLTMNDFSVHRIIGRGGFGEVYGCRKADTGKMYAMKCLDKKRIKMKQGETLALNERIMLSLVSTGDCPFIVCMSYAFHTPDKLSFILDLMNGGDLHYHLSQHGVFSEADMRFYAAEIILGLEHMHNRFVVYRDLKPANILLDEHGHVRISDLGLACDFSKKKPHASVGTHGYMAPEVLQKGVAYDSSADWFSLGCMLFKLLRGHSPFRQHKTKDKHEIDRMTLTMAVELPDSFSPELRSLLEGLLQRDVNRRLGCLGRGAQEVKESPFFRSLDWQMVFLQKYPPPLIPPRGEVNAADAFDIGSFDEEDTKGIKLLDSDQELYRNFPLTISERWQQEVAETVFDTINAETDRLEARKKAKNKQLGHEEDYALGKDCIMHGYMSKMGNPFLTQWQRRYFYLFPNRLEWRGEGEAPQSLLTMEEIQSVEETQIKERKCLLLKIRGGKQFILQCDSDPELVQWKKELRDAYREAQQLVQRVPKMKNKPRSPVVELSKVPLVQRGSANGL
# * marks the source's active call; other numbers are inactive results; x = no result shown. A selection: hits, their analogues and other compounds. The true share with any hit is near 1.3%.
SMILES,NTR1 ag,VLA-4 inh,B2AR ag,A1 inh,GRK2 aptamer HTS
CCC(=O)OCCNc1cc(SCCC(=O)OC)c2nonc2c1[N+](=O)[O-],5,16,77*,0,1
COCCN(CCOC)S(=O)(=O)c1ccc(NC(=O)c2cnccn2)cc1,1,6,2,1,0
CCOC(=O)C1=C(C)NC(C)=C(C(=O)OCC)C1c1ccccc1/C=C/C(=O)OC(C)(C)C,47*,8,x,-1,4
Cc1cc(=O)n2[nH]c(Nc3cccc(Cl)c3)nc2n1,0,-2,-3,-2,0
O=C(c1ccccc1)c1ccc(NCCCn2ccnc2)c([N+](=O)[O-])c1,3,-5,-13,0,0
Nc1nc(Nc2ccccc2)nc(NCc2ccco2)c1[N+](=O)[O-],14,-2,10,-1,10
Cc1ccc(C(=O)c2ccccc2C(=O)OCC(=O)N2CC(C)CC(C)C2)cc1 (stereo unspecified),4,5,1,3,5
COc1ccc(CCNC(=O)C2CCN(C(=O)c3ccc(Br)cc3)CC2)cc1OC,3,8,-15,-1,1
NC(=S)N/N=C/c1ccc(C23CC4CC(CC(C4)C2)C3)cc1,44*,2,x,1,2
COc1ccc(OC)c(C2C(C(C)=O)=C(O)C(=O)N2Cc2cccnc2)c1 (stereo unspecified),-1,11,0,5.2*,0
N#CCC(=O)Nc1ccc(C(=O)NNC(=O)CCN2CCN(c3ccccc3)CC2)cc1,0,7,-1,0,0
FC(F)(F)c1cc(CCN2CCNC[C@H]2Cc2cccc3ccccc23)cc(C(F)(F)F)c1,51*,12,22,2,0
Cc1nn(-c2ccccc2)c(C)c1/C=N/NC(=O)c1cc(-c2ccccc2)n[nH]1,6,7,68*,0,2
N/C(=N\NS(=O)(=O)c1ccc(Cl)cc1)c1ccccn1,1,-3,-3,1,41*
CCC(=O)c1cc2c(C)cc(=O)oc2c(C)c1OC(C)=O,3,13,-1,0,83*
CCCCCc1cc(=O)oc2c(C(CCN(CC)CC)c3cc(OC)c(OC)c(OC)c3)c(OC)cc(OC)c12 (stereo unspecified),27,0,44*,0,0
CCCN1CCC(NC(=O)CC2C(=O)NCCN2Cc2ccccc2C)CC1 (stereo unspecified),0,1,2,0,0
C=CC[N+]1(CC=C)CCOCC1,0,4,2,8.6*,0
CCCCN1C(=N)N([C@@H](CCC)CN2CCC[C@H]2CN2C(N)=NC[C@H]2C(C)C)C[C@H]1[C@H](C)CC,0,16,-3,x,100*
COc1ccc(CNCCC(c2ccc(OC(C)C)cc2)C(C)C)cc1OC (stereo unspecified),13,7,28,0,0
COc1ccc(/C=C/C(=O)c2ccc([N+](=O)[O-])o2)cc1,19,-20,59*,1,0
CC(CNC(=O)Cn1ccc(N)nc1=O)c1ccccc1 (stereo unspecified),0,0,-2,0,0
O=c1cc(CN2CCCCC2)nc(C2CC2)[nH]1,0,5,-1,0,0
CCOc1ccccc1NC(=O)CCC(=O)Nc1ccccc1OCC,-1,-5,-3,1,0
O=C1C(Cl)=C(NC(=O)c2ccccc2)C(=O)C(Cl)=C1NC(=O)c1ccccc1,18,24,56*,0,0
SMILES,NTR1 ag,VLA-4 inh,B2AR ag,A1 inh,GRK2 aptamer HTS
Cc1cc(NC(=O)C(C)SCC(=O)OCc2c(Cl)cccc2Cl)no1 (stereo unspecified),0,4,0,0,6
O=[N+]([O-])c1cccc(SSc2cccc([N+](=O)[O-])c2)c1,x,x,3,x,x
Cc1oc2c(c1C(=O)Nc1cccc3ccccc13)CCCC2,0,6,-25,0,0
O=C(C=P(c1ccccc1)(c1ccccc1)c1ccccc1)c1ccccc1-c1ccccc1C(=O)C=P(c1ccccc1)(c1ccccc1)c1ccccc1,x,x,104*,x,x
CCN(CC)CCCNC(=O)CNC(=O)c1nn(-c2ccc(OC)cc2)c(=O)c2ccccc12,0,9,-8,0,0
C=CCn1c(SCC(=O)Nc2ccc3c(c2)CCC3)nc2ccccc2c1=O,2,-6,-5,0,0
COc1ccccc1CNC(=O)/C=C/c1ccc(Br)o1,-1,0,71*,-1,0
Cc1cc(C)cc(NC(=O)NN2C(C)CCCC2C)c1 (stereo unspecified),0,14,3,0,100*
O=C(O)c1cc(O)c2c(c1)[C@@H]([C@H]1c3cc(C(=O)O)cc(O)c3C(=O)c3c(O[C@@H]4O[C@H](CO)[C@@H](O)[C@H](O)[C@H]4O)cccc31)c1cccc(OC3O[C@H](CO)[C@@H](O)[C@H](O)[C@H]3O)c1C2=O (stereo partly specified),-1,57*,23,2,97*
O=Cc1coc2c(ccc3ccccc32)c1=O,10,-9,x,0,80*
CC1=CCC(C(=O)O)C(C(=O)NC2CCCCC2)C1 (stereo unspecified),2,15,-2,-1,89*
CCNC(=O)c1cc2c(=O)n3cccc(C)c3nc2n(Cc2ccc(C)cc2)c1=N,7,3,51*,0,1
CC(C)N1CCC2(CC1)C(C#N)=C(N)NC(S)=C2C#N,-1,-57,x,0,58*
CCN(CC)CCCNc1nc2ccccc2c2[nH]c3ccc(OC)cc3c12,x,x,8,x,x
COc1cccc(/C=N/N2CCN(c3ccncc3S(=O)(=O)N3CCCCC3)CC2)c1,1,32,75*,-1,0
Cc1nn(Cc2ccccc2)c(N)c1C#N,0,12,4,-1,0
S=C1NCCOCCOCCNC(=S)N2CCOCCOCCN1CCOCCOCC2,0,2,12,0,0
CS(=O)(=O)c1ncc(Cl)c(C(=O)Nc2ccc3ccccc3c2)n1,x,x,48*,x,x
COc1ccc2sc(N(CCCN(C)C)C(=O)c3ccc(S(=O)(=O)N4CCCc5ccccc54)cc3)nc2c1,18,35,53*,0,1
O=C(/C=C/c1ccc2c(c1)OCO2)NCCSCc1ccc(Cl)cc1Cl,4,x,96*,x,x
O=C1C=CC(=O)N1c1cccc(-c2ccccc2)c1,10,27,97*,13*,0
COc1cccc(CNC(=O)CNS(=O)(=O)c2ccc(Br)s2)c1,2,0,10,0,3

# Assay outcomes as filed in PubChem BioAssay.
